Here are results for 15 compounds from PubChem BioAssay (NCI).

The panel holds about 79,000 compounds, 15% with a hit somewhere; the sample as a whole holds those more often. Active and inactive are the calls of the source. No stated cut-off is given here; in the data, active means growth inhibition above about 70%; inactive means the rest.

This experiment in a line: NCI Yeast Anticancer Drug Screen. Data for the cln2 rad14 strain (AID 165).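 Further: 0% = growth equal to vehicle treated cultures.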 The note with it: S. cerevisiae cln2 rad14 strain, at 50.0 µM, stronger effect = higher value. In a few lines:
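Yeast strain cln2 rad14, bearing defects in cell cycle control and DNA repair, serves as the test system; values reflect growth inhibition compared with vehicle.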
For `CC1CCC2C(C)C3C(CC4C5CC=C6CC(O)CCC6(C)C5CCC43C=O)N2C1` (stereo not given), the growth inhibition is 16.6% (inactive).
The result for `CCCCCCCCCCCCCC(=O)OCCN(C)C` reads -32.6% (inactive); that for `C[N+]1(C)CCC(c2ccccc2)(c2ccccc2)C(O)C1` (stereo not given), -0.2% (inactive).
Turning to `CN(C)c1ccccc1C(=O)NNC(=S)Nc1ccccc1`, the growth inhibition is -13.1% (inactive).
Turning to `CCN(CC)CCNC(=O)c1ccccc1NC(=O)C(=O)Nc1ccccc1C(=O)NCCN(CC)CC`, the growth inhibition was -5.15% (inactive).
On to `C/C=C1/CN2CCc3c([nH]c4ccccc34)C2CC1C(Cc1c[n+]2c(c3[nH]c4ccccc4c13)CC1C(C(=O)OC)=COC(C)C1C2)C(=O)OC` (stereo not given), for which the growth inhibition is 17.1% (inactive).
As for `CC(C)(c1ccc([N+](=O)[O-])cc1)c1ccc(N)c([N+](=O)[O-])c1`, the figure is 0.1% (inactive); as for `C1=CC(c2ccccc2)C(c2ccccc2)C(c2ccccc2)=C1` (stereo not given), -13.2% (inactive); as for `O=C1OC(c2ccc([N+](=O)[O-])cc2)=N/C1=C\c1cccc([N+](=O)[O-])c1`, 38.2% (inactive).
With `CC1CNC(=S)SSC(=S)N1` (stereo not given), the growth inhibition was 32.7% (inactive).
The result for `CC(=O)c1cc2c(cc1C(C)C)C(C)(C)C(C)CC2(C)C` (stereo not given) reads 29.4% (inactive).
The result for `CO[C@H]1CC2CC1C1C3=C(NC21)C1(O)C[C@H]2CN(CC3)C1C[C@@H]2C(C)CO` (stereo not given in full) reads -0.15% (inactive); that for `Nc1nc(N)c(N=Nc2ccc(Cl)cc2)c(=O)[nH]1`, 23.1% (inactive); that for `O=C(O)/C=C\c1cc2c(cc1[N+](=O)[O-])OCO2`, -12.2% (inactive).
In the case of `CCCOc1ccc(C(N)=S)c2ccccc12`, the growth inhibition was -28.2% (inactive).
